Source: PubChem BioAssay (National Center for Advancing Translational Sciences (NCATS))
This is a sample that favours compounds with a hit; in the whole collection about 2.1% have one here.
TDP-43 yeast inh – inhibitors of TDP-43 toxicity in yeast. TDP-43 expressing yeast growth rescue, BacTiter-Glo, 24 h. Potency, µM (top dose mostly 46.1 µM), actives largely listed as activators. 1.8% of 410,000 active. AID 652104; note: nearly all actives have a fitted effect of over 50% in size
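Readout is BacTiter-Glo luminescence of cell growth, so inhibitors register as activators. TDP-43-expressing yeast at OD600=0.02 in galactose medium, after raffinose pregrowth to mid-log, were incubated with compound for 24 hr at 30 deg C.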
Abeta yeast res – compounds reversing amyloid beta toxicity in yeast; yeast expressing A-beta42, growth rescue, OD600, 48 h; response scale: 0% DMSO, 100% iron-clioquinol control; 0.063% of 410,000 active; Potency, µM (series often up to 46.1 µM), usual class: activators; note: nearly all actives have a fitted effect of over 55% in size
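Yeast growth medium received pinned compounds, then yeast cells expressing toxic A-beta were added; plates incubated at 30 C for 48 hr. Growth read as absorbance at 600 nm, normalized to DMSO and equimolar FeCl3 plus clioquinol controls.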
FUS yeast rescue – suppressors of FUS proteinopathy in yeast | S. cerevisiae FUS-expressing, growth rescue, OD600, 24 h | 0.24% of 390,000 active | AID 1347120 | Potency, µM (top dose mostly 76.6 µM), hits mostly activators; note: nearly all actives have a fitted effect of over 55% in size
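Steps: raffinose overnight preculture; dilution to OD 0.005 in 2% galactose minimal medium; compound addition (concentration series); 24hr at 30C, 99% humidity; absorbance read at 600 nm.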
aSyn yeast inh – rescues yeast growth from alpha-synuclein toxicity | Yeast expressing alpha-synuclein, growth rescue, BacTiter-Glo, 24 h | Potency, µM (highest dose often 46.1 µM), most hits filed as activators | 0.14% of 370,000 active; note: nearly all actives have a fitted effect of over 65% in size
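Galactose-induced alpha-syn yeast (OD600=0.02, raffinose-pregrown) + pinned cpd, 24 hr, 30 deg C; growth by BacTiter-Glo luminescence. Growth restoration scores as activation.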
Large screens that a line does not name were inactive. Calls come from the whole dose curve; as a rule, active = well fitted curve in the direction sought with a large enough effect; inconclusive = small, poorly fitted or top-dose-only effect, or another doubt; inactive = no such curve, though single readings can be large; an effect the other way counts as inactive or inconclusive.

Cc1cccc(/C=N/Nc2nncc3ccccc23)c1	none
CCOc1ccc(S(=O)(=O)N2CCOCC2)cc1NC(=O)CSCc1c(C)noc1C	none
CCOc1ccccc1NC(=O)C1CCCN(S(=O)(=O)c2ccc(-n3cnnn3)cc2)C1 (stereo not drawn)	none
CC1CCCN(c2nc(-c3ccccc3O)nc3ccccc23)C1 (stereo not drawn)	TDP-43 yeast inh 20µM
N#Cc1cnn2c3c(cnc12)C(=O)N1CCc2ccccc2C1C3 (stereo not drawn)	none
O=C1C=C(c2cc(F)ccc2F)C[C@@H](c2ccc(F)cc2)C1	TDP-43 yeast inh 22.4µM
Cc1ccc2c(c1)C(c1ccccc1)N(C(=O)c1ccc(S(=O)(=O)N3CCCC3)cc1)CC(=O)N2 (stereo not drawn)	FUS yeast rescue 25µM (no result: aSyn yeast inh)
O=C1CC(c2ccc(Br)cc2)c2c(ccc3ccccc23)N1 (stereo not drawn)	TDP-43 yeast inh 35µM (no result: aSyn yeast inh)
CCC(CC)C(=O)N1CCc2cc(OC)c(OC)cc2C1COc1ccc(C(=O)OC)cc1 (stereo not drawn)	TDP-43 yeast inh 28µM, FUS yeast rescue inconclusive
Cc1c(NC(=O)C(C)OC(=O)c2c3c(nc4ccccc24)CCC3)c(=O)n(-c2ccccc2)n1C (stereo not drawn)	FUS yeast rescue 22.4µM
CCCCOCCCNC(=O)C[C@H]1C[C@@]2(C(=O)OC)C(=C[C@H](C3CCCC3)O[C@@H]2C)N(Cc2cccc3ccccc23)C1=O	FUS yeast rescue 8.9µM (no result: TDP-43 yeast inh, Abeta yeast res, aSyn yeast inh)
Nc1ccccc1SCc1csc(-c2ccc(Cl)cc2)n1	TDP-43 yeast inh 13µM
CC1(Cc2ccc(Cl)cc2)C(=O)Nc2c(Cl)cccc21 (stereo not drawn)	TDP-43 yeast inh inconclusive, aSyn yeast inh 5µM
CCC(=O)N1c2ccc(S(=O)(=O)N3CCN(c4ccccc4Cl)CC3)cc2CC1C (stereo not drawn)	TDP-43 yeast inh 35µM, FUS yeast rescue inconclusive
COc1ccc(CNC(=O)COc2cc(O)c3c(c2)OC(C)(C)CC3=O)cc1	TDP-43 yeast inh 11.2µM
Cc1ccc(C(=O)Nc2ccnc(-c3ccncc3)n2)cc1	none
CCOC(=O)c1c(-c2ccccc2)oc2ccc(O)cc12	TDP-43 yeast inh inconclusive
CNC(=O)[C@@H]1CC=C[C@@H]2CCN(c3ccccc3)C(=O)[C@@H]21	none (no result: TDP-43 yeast inh, Abeta yeast res, aSyn yeast inh)
CCOC(=O)C1CCN(C(=O)CCCn2nc(C)c3c(C)n(-c4ccc(C)cc4)nc3c2=O)CC1	none
C#CCOCCOCCOCCNc1nc(N2CCN(C(=O)CCCCCCCCCCNC(=O)[C@@H](CCSC)n3cc(CCO)nn3)CC2)nc(N2CCN(C(=O)CCCCCCCCCCNC(=O)[C@H](CCSC)n3cc(CCO)nn3)CC2)n1	FUS yeast rescue inconclusive
CCN(c1ccccc1)S(=O)(=O)c1ccc2c(c1)N(C(C)=O)CCS2	none
CCSC1=NC2(CCCCC2)Nc2sc3c(c21)CCCC3	FUS yeast rescue 35.5µM
O=C(Nc1cccc(C(F)(F)F)c1)C1Cc2c(-c3ccccc3)ccnc2O1 (stereo not drawn)	TDP-43 yeast inh 35µM, Abeta yeast res inconclusive, aSyn yeast inh inconclusive
COc1ccccc1C1CCN(C(=O)c2cccs2)CC1	TDP-43 yeast inh 13µM
COc1ccc(NC(=O)/C(Cl)=C(/Cl)S(=O)(=O)Cc2ccccc2)cn1	TDP-43 yeast inh 3.2µM
OC(c1ccccc1)(c1nc(-c2cccc(C(F)(F)F)c2)cs1)C(F)(F)F (stereo not drawn)	none
O=C(Cc1c(F)c(F)c(F)c(F)c1F)Nc1nc(-c2ccccc2)cs1	TDP-43 yeast inh 20µM
Cc1cc(=O)n(CC(=O)N2CCN(c3ccccc3F)CC2)c2c1c(C)nn2C	TDP-43 yeast inh inconclusive (no result: aSyn yeast inh)
NS(=O)(=O)Nc1cccc2cccnc12	none (no result: TDP-43 yeast inh, Abeta yeast res, FUS yeast rescue)
CCOC(=O)c1sc2nc3c(cc2c1N)COC(C)(CC)C3 (stereo not drawn)	TDP-43 yeast inh 11µM (no result: aSyn yeast inh)
O=C(CSCc1cnn(-c2ccccc2)c1-n1cccc1)NCc1cccnc1	none (no result: TDP-43 yeast inh)
CC1(Cc2ccc(F)cc2)C(=O)Nc2c(Cl)cccc21 (stereo not drawn)	TDP-43 yeast inh 28µM, aSyn yeast inh 13µM
COc1ccc2c(c1)CC/C2=N\OC(=O)c1ccccc1C	TDP-43 yeast inh inconclusive
COc1ccc(OC)c(NC(=O)CSC2=Nc3ccccc3C3=NC(CC(=O)NCc4ccc5c(c4)OCO5)C(=O)N23)c1 (stereo not drawn)	FUS yeast rescue inconclusive (no result: aSyn yeast inh)
Cc1ccc(C(=O)c2cnc3ccccc3c2-c2ccccc2)cc1	TDP-43 yeast inh inconclusive
Cc1ccc(-c2ccc(/C=C(\C#N)C(N)=S)n2C)cc1	none
Cc1cc(Cl)ccc1NC(=O)C1CCCN1C(=O)c1cccs1 (stereo not drawn)	none
C(=C\c1nc2ccccc2nc1/C=C/c1ccc2c(c1)OCO2)/c1ccc2c(c1)OCO2	none (no result: TDP-43 yeast inh, Abeta yeast res, FUS yeast rescue)
O=C(c1cnn(-c2ccccc2)c1)c1cc(Br)ccc1O	none (no result: FUS yeast rescue)
CC1=C(C(=O)N(C(C)C)C(C)C)CC(CC(=O)NCCN2CCOCC2)C(=O)N1CCC1=CCCCC1 (stereo not drawn)	none
O=C(O)CCCCCCCCc1cn(CCc2c[nH]c3ccccc23)nn1	TDP-43 yeast inh 13µM
